Experimental data from PubChem BioAssay AID1986 (Sanford-Burnham Center for Chemical Genomics, 2009).
Screen size: about 290,000 compounds; about 890 (0.31%) were called active. Rule as the data show it: active = inhibition mostly above about 52% (no sharp cut-off); inactive = mostly below about 76%. This excerpt belongs to a sample that is enriched for actives.

Assay: inhibitors of HIV fusion peptide binding, primary screen, biochemical, uHTS, fluorescence dequenching (AID 1986)
Conditions: cell-free peptide binding, 30 min, stronger effect = higher value
[1] = measured here: repeat confirmation average inhibition, at 18.6 µM

Compound | inhibition (at 20 µM) | inhibition [1] [%]
CCOC(=O)C1Cc2c([nH]c3ccccc23)CN1 (stereo not given) | -0.5% (inactive) | –
CN(C)c1ccc(N=Nc2nc3ccccc3n2C)cc1 | -6% (inactive) | –
CC(=C\c1ccccc1)/C=C1/SC(=S)N(CCC(=O)O)C1=O | 26.1% (inactive) | –
COc1ccc(S(=O)(=O)Nc2cccc(S(=O)(=O)N3CCCCCC3)c2)cc1 | 2.5% (inactive) | –
CC(=O)NS(=O)(=O)c1ccc(N=c2ssc3c2-c2ccc(C)cc2NC3(C)C)cc1 | 52.5% (active) | –
O=C(CNC(=O)c1ccccc1Br)N/N=C/c1cccnc1 | 0.5% (inactive) | –
Cc1ccc(/C=C2\SC(N3CCCCC3)=NC2=O)cc1 | -1.2% (inactive) | –
O=C(O)c1ccc(-n2c(O)c(C=C3N=c4ccccc4=N3)sc2=S)cc1 | 33.3% (inactive) | –
COCCN1C(=O)/C(=C/c2ccc(Oc3ccc([N+](=O)[O-])cn3)c(OC)c2)SC1=Nc1ccccc1 | 0.3% (inactive) | –
COc1ccc(CNC(=O)[C@@H](NC(=O)C2CCN(C(=O)[C@@H](N)Cc3ccccc3)CC2)C(C)C)cc1 | -1.9% (inactive) | –
O=C(Nc1ccc(F)cc1F)C1CCN(C(=O)c2ccc(Br)cc2)CC1 | 1.2% (inactive) | –
O=C(O)CC/C(=C\c1cccc(NC(=O)c2ccccc2Cl)c1)c1nc2ccccc2s1 | 64.7% (inactive) | 17.1
Cc1ccc(C)c(S(=O)(=O)N2CCN(C(=O)c3ccc(N4CCCC4)c([N+](=O)[O-])c3)CC2)c1 | 0.3% (inactive) | –
Cc1cccc(C)c1Nc1nnc(SCC(=O)c2ccc3c(c2)NC(=O)CO3)s1 | 0.2% (inactive) | –
Cc1ccc2nc(N/C(=N/S(=O)(=O)c3ccc(F)cc3)c3ccccc3)sc2c1 | 8.2% (inactive) | –
Cc1c(C(=O)N(C)Cc2ccccc2)oc2c(Cl)cccc12 | -0.6% (inactive) | –
O=S(=O)(c1ccc(C2CCCCC2)cc1)N1CCCC1 | -0.2% (inactive) | –
CN1C(=O)/C(=C\c2ccc(N(C)C)cc2)OC1=S | 78.5% (active) | 83.9
Cc1cc(C)c2nc(-c3cccnc3)cc(C(=O)Nc3ccc(S(=O)(=O)Nc4onc(C)c4C)cc3)c2c1 | 57% (active) | –
CCCC(C(=O)Nc1ccc2c(C)cc(=O)oc2c1)c1ccccc1 (stereo not given) | 0.5% (inactive) | –
C/C(=N\NC(=O)CN(c1ccc(Oc2ccccc2)cc1)S(C)(=O)=O)C(C)(C)C | -0.5% (inactive) | –
O=C(O)c1ccc(/C=C2\CCCc3c2nc2ccccc2c3C(=O)O)cc1 | 4.2% (inactive) | –
Cc1cc(-c2csc(NC(=O)c3ccc(=O)[nH]c3)n2)c(C)n1Cc1ccco1 | 61% (active) | –

Compound | inhibition (at 20 µM) | inhibition [1] [%]
CC(C)n1cc(C(=O)c2ccccc2O)cc(C#N)c1=O | -0.9% (inactive) | –
Cc1ccc(N/N=C/c2ccc3c(c2)OCCO3)cc1Cl | 2.7% (inactive) | –
O=C1/C(=C\c2ccco2)SC(=S)N1Cc1ccccc1 | 66% (inactive) | -1.7
CCN1CC=C2C(C#N)=C(N)C(C#N)(C#N)C(c3cc(Cl)ccc3Cl)C2C1 (stereo not given) | 2.6% (inactive) | –
CCOc1ccc(C(=O)Nc2ncccc2Cl)cc1 | 1.2% (inactive) | –
CN(C)c1ccc(/C=C2\SC(N3CCCCC3)=NC2=O)cc1 | 74.1% (active) | 50.6
CCc1ccc[n+](-c2[nH]c(=O)sc2/C=N/NC([S-])=Nc2ccccc2)c1 | 57% (active) | –
O=C(Nc1cccc(Oc2ccc(C(=O)O)c(C(=O)O)c2)c1)c1ccc(-c2ccccc2)cc1 | 75.5% (active) | –
CCCNc1c(F)c(F)c2c(C)c3ccccc3nc2c1F | 51.8% (active) | 159
Cc1c(C(=O)NN)sc(=S)n1C | -1.3% (inactive) | –
CC(C)CC(C(=O)O)N1C(=O)C2C3c4ccccc4C(c4ccccc43)[C@@H]2C1=O (stereo not given in full) | -0.8% (inactive) | –
Cc1cc2oc(=O)cc(-c3cc4ccccc4o3)c2cc1O | 21% (inactive) | –
CC(C)(C)c1cc(C(=O)C[n+]2ccc(C(=O)NCCCO)cc2)cc(C(C)(C)C)c1O | -4% (inactive) | –
CC1CCCN(Cc2c(O)ccc3c2O/C(=C\c2ccco2)C3=O)C1 (stereo not given) | 35.5% (inactive) | –
CC1CCC2(CC1)Nc1ccccc1C(=O)N2c1ccccc1 (stereo not given) | -0.5% (inactive) | –
COc1cc(/C=C2/C(=O)NN(c3cccc(C)c3)C2=O)cc([N+](=O)[O-])c1O | 30.3% (inactive) | –
O=c1ccc(C(F)(F)F)cn1Cc1cc(=O)n2cc(Br)ccc2n1 | 1.6% (inactive) | –
Cc1cccc(NC(=O)CN2C(=O)CCS(=O)(=O)c3ccccc32)c1C | 0% (inactive) | –
O=C(CSc1nc2scc(-c3ccco3)c2c(=O)n1-c1ccccc1)N1CCOCC1 | 4.2% (inactive) | –
COc1ccc(OC)c(C(=O)c2c(C)oc3cc([N+](=O)[O-])c(O)c([N+](=O)[O-])c23)c1 | -0.7% (inactive) | –
Cc1ccc(-c2csc(NCCn3c(C(F)(F)F)nc4ccccc43)n2)cc1 | 1.7% (inactive) | –
COc1cc2[nH]c(=O)n(CCCCCC(=O)NCCc3c[nH]c4ccccc34)c(=O)c2cc1OC | 2.6% (inactive) | –
